# HT1080NT lethal: qHTS for induction of synthetic lethality in tumor cells producing 2HG: qHTS for the HT-1080-NT fibrosarcoma cell line | HT-1080-NT fibrosarcoma viability, CellTiter-Glo ATP luminescence, 48 h | Potency, µM (highest dose often 46.1 µM), inactives show at the top dose activity, negative = less viability, actives largely listed as cytotoxic | 360,000 compounds, 1.6% hits | AID 686970, 2013;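 also: NT is the 2HG producing partner of a matched IDH1 knockdown line; 0% = DMSO-treated cells and -100% = media-only wells without cells; nearly all actives have a fitted effect of over 55% in size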
#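 HT-1080-NT fibrosarcoma cells (2HG-overproducing), 750 cells/well in RPMI with 5% FBS, dosed after 2 h and incubated 48 h at 37C. CellTiter-Glo luminescence normalized to DMSO and no-cell wells; concentration-response curves fitted and classed.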
# KB-3-1 cytotox: qHTS assay for MDR1-selective chemotherapeutics: Primary screen using the parental adenocarcinoma cell KB-3-1; KB-3-1 viability, CellTiter-Glo ATP luminescence, 72 h; Potency, µM (series often up to 46.1 µM), most hits filed as cytotoxic; 400,000 compounds, 1.4% hits; AID 1347075, 2019; also: nearly all actives have a fitted effect of over 60% in size
#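 Here the drug-naive KB-3-1 line serves as comparator for MDR sub-line selectivity; cells received compound titrations, 72 h at 37 °C, then CellTiter-Glo readout.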
# DT40 TDP1 CPT: qHTS for Inhibitors of human tyrosyl-DNA phosphodiesterase 1 (TDP1): qHTS in cells in presence of CPT; chicken DT40 Tdp1-/-;hTDP1 cells + 20 nM CPT, ATP luminescence, 48 h; Potency, µM (doses to about 46.2 µM), inactives show top-dose activity change, negative = growth inhibition, usual class: inhibitors; 420,000 compounds, 12% hits; also: nearly all actives have a fitted effect of over 55% in size
#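 Chicken DT40 Tdp1-/- cells stably complemented with human TDP1 were seeded at 400 cells/well in medium containing 20 nM camptothecin, exposed to pin-transferred compounds, and grown at 37 °C for at least 48 hr. Viability was read as ATP luminescence.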
# KB-V1 MDR tox: qHTS assay for MDR1-selective chemotherapeutics: Primary screen using the drug-selected MDR subline cells KB-V1 | KB-V1 MDR cells viability, CellTiter-Glo, 72 h | Potency, µM (top dose mostly 46.1 µM), actives largely listed as cytotoxic | 400,000 compounds, 3.4% hits; also: nearly all actives have a fitted effect of over 60% in size
#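 Drug-selected KB-V1 cells, grown in DMEM lacking phenol red with 10% FBS, receive compound titrations; after three days at 37 degrees C, surviving cell ATP is quantified by CellTiter-Glo luminescence and responses normalized and curve-fitted.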
# HT1080 IDH1KD tx: qHTS for induction of synthetic lethality in tumor cells producing 2HG: qHTS for the HT-1080-IDH1KD cell line | AID 686971, 2013 | Potency, µM (titrated, usually from 46.1 µM), inactives show at the highest dose activity, negative = toxicity, usual class: cytotoxic | HT-1080 IDH1 knockdown viability, ATP luminescence, 48 h | 360,000 compounds, 2% hits;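 also: 0% = DMSO wells and -100% = cell-free medium wells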
#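 IDH1KD HT-1080 cells, 750/well, RPMI + 5% FBS; compound pinned after 2 h settling; 48 h, 37 °C; CellTiter-Glo luminescence; % activity normalised to DMSO and no-cell wells; curves fitted, classed by r2 and efficacy.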
# TDP1 cell noCPT: qHTS for Inhibitors of human tyrosyl-DNA phosphodiesterase 1 (TDP1): qHTS in cells in absence of CPT; DT40 Tdp1-/- hTDP1 cells, no CPT, ATP luminescence, 48 h; Potency, µM (highest dose often 46.2 µM), for inactives: at the highest dose activity change, negative = growth inhibition, hits mostly inhibitors; 420,000 compounds, 15% hits; also: nearly all actives have a fitted effect of over 55% in size
#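 Compound effects on proliferation are scored in DT40 Tdp1-/-;hTDP1 cells in the absence of CPT. ATP levels (CellTiter-Glo luminescence) are recorded after a ≥48 hr, 37 °C incubation.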
# Active calls of the source: *; i = inactive; ? = inconclusive; . = no result shown; ! = a repeat was not active; [ ] = remark or other dose. Sampled rows, rich in hits. Any-hit rate of the full collection: about 19%. Calls follow the shape of the dose curve; as a rule, active = well fitted curve in the direction sought with a large enough effect; inconclusive = small, poorly fitted or top-dose-only effect, or another doubt; inactive = no such curve, though single readings can be large; an effect the other way counts as inactive or inconclusive. Unless noted, % is scaled to controls: 0 for no effect and ±100 for the full control effect; potency is read from the fitted curve at half-maximal effect.
SMILES,HT1080NT lethal,KB-3-1 cytotox,DT40 TDP1 CPT,KB-V1 MDR tox,HT1080 IDH1KD tx,TDP1 cell noCPT
CC(Oc1ccccc1)C(=O)N(CCC1=CCCCC1)c1c(N)n(Cc2ccccc2)c(=O)[nH]c1=O (centres undefined),23µM*,i,?,i,?,?
COc1ccc(N2CCN(C(=O)CN3CCN(C(c4ccccc4)c4ccccc4)CC3)CC2)cc1,4%,i,?,i,1%,23µM*
CCOC(=O)c1ccc(NC(=O)CCc2c(C)nc3c(c(C)nn3-c3ccccc3)c2C)cc1,.,i,16µM*,i,.,10µM*
Cc1ccc(S(=O)(=O)N(C)C)cc1NC(=O)C(C)OC(=O)CC1CC2CCC1C2 (centres undefined),-5%,i,?,?,-5%,?
Nc1c(S(=O)(=O)c2cccs2)c2nc3ccccc3nc2n1Cc1ccc2c(c1)OCO2,?,i,?,?,?,?
COc1ccc(OCC(=O)N/N=C/c2ccc(O[C@@H]3O[C@H](CO)[C@@H](O)[C@H](O)[C@H]3O)cc2)cc1,?,3.7µM*,-2%,i,1.6µM*,-6%
CCc1cc2c(cc3c(=O)n(CC(=O)NCc4cc(Br)ccc4OC)ncn32)s1,.,.,-29%,.,.,?
COc1ccccc1OCC(=O)NC1CC(C)(C)NC(C)(C)C1,7%,i,8%,i,3%,1%
Cc1ccc(Cn2ccn(CC(=O)Nc3c(C)cc(C)cc3C)c(=O)c2=O)cc1,.,.,2%,.,.,2%
COc1ccc(/C=N/NC(=O)c2ccc3c(c2)OCCO3)cc1[N+](=O)[O-],0%,i,3%,i,-14%,2%
COc1ccccc1CCNS(=O)(=O)CCNC(=O)c1ccccc1,5%,i,-7%,16µM*,4%,-29%
COc1ccc(OC)c(-c2cc(C(=O)O)c3cc4ccccc4cc3n2)c1,3%,i,-2%,i,-1%,-3%
CSc1ccc(CNC(=O)C2(C)CCCN(C(C)C)C2)cc1 (centres undefined),26%,i,-16%,i,5%,-14%
COc1ccccc1CNC(=O)C1(C)CCN1C(=O)C1(c2ccccc2)CC1 (centres undefined),-2%,i,16µM*,?,1%,26µM*
Cc1ccccc1OCC(=O)OCc1cc(=O)n2ccsc2n1,.,i,-22%,i,.,?
COC(=O)Nc1ccc(S(=O)(=O)N2CCC(C)CC2)cc1,5%,?,-13%,i,-15%,-14%
CC(C)(C)c1ccc(-c2csc(NC(=O)CN3C(=O)NC4(CCCCC4)C3=O)n2)cc1,-7%,i,10µM*,i,-10%,9.2µM*
COc1cc(NS(=O)(=O)c2c(C)oc3c(F)c(F)c(F)c(F)c23)cc(OC)c1OC,0%,i,23µM*,i,5%,18µM*
CC(C)NC(=O)c1ccc(COc2cc(Cl)ccc2Cl)o1,?,i,-30%,i,-21%,21µM*
Cc1cccc(-n2cnc(C(=O)NNC(=S)Nc3ccc(Cl)cc3)c2)n1,-22%,13µM*,7.3µM*,i,-23%,12µM*
O=C(NCC1Cc2cccc(-c3cccnc3)c2O1)c1cc(-c2ccccc2)n[nH]1 (centres undefined),.,.,-1%[9.04 µM],.,.,?
CCc1ccc(NC(=O)c2ccc(OC)c([N+](=O)[O-])c2)cc1,21%,i,3%,15µM*,10%,1%
COc1ccccc1NC(=O)C1CCCN(S(=O)(=O)c2ccc(-n3cnnn3)cc2)C1 (centres undefined),0%,i,2%,i,7%,-25%
CCCNC(=O)Cn1nc(-c2ccc(F)cc2)c2cnc3ccc(F)cc3c21,.,i,-9%,i,.,0%
O=C(Nc1ccc(F)c([N+](=O)[O-])c1)C(=O)c1c(O)[nH]c2ccccc12,-29%,i,18µM*,i,-6%,13µM*
SMILES,HT1080NT lethal,KB-3-1 cytotox,DT40 TDP1 CPT,KB-V1 MDR tox,HT1080 IDH1KD tx,TDP1 cell noCPT
O=C(N/N=C/c1ccc(Cl)cc1)Nc1ccccc1,17%,i,?,i,1%,8.2µM*
CCOC(=O)c1cc(-c2ccccc2)n(CCC(=O)N2CCN(c3ccccc3OC)CC2)c1C,-11%,i,12µM*,?,-17%,8.2µM*
COc1cc(/C=N/NC(=O)c2cncc(Br)c2)cc([N+](=O)[O-])c1O,16µM*,?,?,?,-4%,?
c1ccc2[nH]ccc2c1,.,.,-17%,.,.,-9%
Cc1ccc(Cn2c(=O)n(Cc3ccccc3Cl)c(=O)c3ccccc32)cc1,.,i,3%,?,.,3%
c1coc(CNc2ncnc3[nH]ncc23)c1,3%,i,11µM*!,i,20%,?
COC(=O)[C@@]12CCCCN1[C@H](c1ccc(-c3ccc(C(C)=O)cc3)c(OC)c1)[C@@H]1C(=O)N(C)C(=O)[C@@H]12,4%,i,16µM*,i,0%,15µM*
CN1C(=O)c2ccccc2N(C)C1c1ccc2c(c1)OCO2 (centres undefined),-8%,i,-16%,?,-9%[9.24 µM],?
COCCNC(=O)C1(C)CCCN(C(=O)c2cc(F)ccc2C)C1 (centres undefined),18%,i,-2%,i,-9%,3%
COc1cccc(C(=O)NCCCn2ccnc2)c1,18%,i,-5%,i,9%,5%
COc1ccc(N2CCN(CCCNC(=O)c3nnc(Cc4ccc(F)cc4)o3)CC2)cc1,.,i,16µM*,i,.,?
CCCCC[n+]1ccn(C2=C([O-])c3ccccc3C(=O)/C2=N\S(=O)(=O)c2ccc(Cl)cc2)c1,0%,?,4.6µM*,?,0%,2.9µM*

# Screening data: PubChem BioAssay, National Center for Advancing Translational Sciences (NCATS)
